This is a sample that favours compounds with a hit; in the whole collection about 4.2% have one here.
FBA Mtb inh: inhibits M. tuberculosis FBA enzyme; purified M. tuberculosis FBA, fluorescence read-out; inhibition, % at 1 µM; 360,000 tested, 2.3% active; in the data active = inhibition above about 27%
Target sequence (P9WQA3 whole entry, looked up): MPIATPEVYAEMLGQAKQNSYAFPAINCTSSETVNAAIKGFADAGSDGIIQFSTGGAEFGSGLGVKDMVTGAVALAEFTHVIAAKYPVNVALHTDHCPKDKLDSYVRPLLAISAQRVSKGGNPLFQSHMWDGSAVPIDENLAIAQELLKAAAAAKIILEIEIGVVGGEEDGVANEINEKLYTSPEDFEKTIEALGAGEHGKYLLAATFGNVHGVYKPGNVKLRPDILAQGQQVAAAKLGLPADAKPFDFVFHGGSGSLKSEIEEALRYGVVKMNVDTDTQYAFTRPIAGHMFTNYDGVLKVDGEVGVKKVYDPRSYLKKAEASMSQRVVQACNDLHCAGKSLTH
GDH-TPI counter-1: counter-screen for M. tuberculosis FBA inhibitors: GDH-TPI coupled enzymes | GDH-TPI coupled enzyme counterscreen, NADH absorbance | inhibition, % at 4.8 µM | 360,000 tested, 1.2% active
RecA splice inh: inhibitors of M. tuberculosis RecA intein splicing. 290,000 tested, 0.75% active. P9WHJ3. AID 2221. cell-free RecA intein splicing, fluorescence. inhibition, % (test concentration not listed); in the data active = inhibition above about 30%
CCHFV vOTU inh: CCHFV vOTU protease inhibition | 370,000 tested, 0.55% active | Pep-AMC fluorescence | AID 651958 | inhibition, % at 11.5 µM
Mtb FBA confirm: Mtb FBA inhibition, confirmed; inhibition, % at 1 µM; shares compounds with FBA Mtb inh; purified M. tuberculosis FBA, fluorescence read-out; 5,600 tested, 78% active; in the data active = inhibition above about 27%
GDH-TPI counter-2: inhibits GDH-TPI coupling enzymes, flagging Mtb FBA hits; GDH-TPI coupled enzyme counterscreen, fluorescence; AID 652141; inhibition, % at 1 µM; 5,600 tested, 81% active; shares compounds with FBA Mtb inh; in the data active = inhibition above about 10%
GDH-TPI dose: GDH-TPI dose response counter-screen for Mtb FBA. shares compounds with FBA Mtb inh. GDH-TPI coupled enzyme assay, fluorescence, artifact counterscreen. IC50, µM. 170 tested, 79% active; call rule not given here
A number is an active result; . = inactive; / = no result given; + = active, no number. Cut-off read from the data, not from the text of the source, unless noted: active = inhibition above about 30%; inactive = the rest.

SMILES	FBA Mtb inh	GDH-TPI counter-1	RecA splice inh	CCHFV vOTU inh	Mtb FBA confirm	GDH-TPI counter-2	others
CCCC(NC(=O)Cc1c(C)c2c(cc(C)c3c(C)coc32)oc1=O)C(=O)O (stereo not given)	55.1	.	.	.	.	.
COc1ccc(CNC(=O)C2(C)Cc3c(-c4ccccc4)ccnc3O2)cc1OC (stereo not given)	.	.	/	.	/	/
Cc1cc(C(O)c2ncc(-c3cccc4ccccc34)[nH]2)ccc1F (stereo not given)	40.4	.	/	.	56.3	40.6
COc1ccc(NC(=O)N2CCCC(C(=O)NCc3ccccc3F)C2)cc1 (stereo not given)	.	.	.	.	/	/
Cc1cc(=O)n2[nH]cc(-c3ccccc3)c2n1	33.9	.	.	.	73.5	60.4
CC(=O)c1cn(CCOc2ccc(F)cc2)c2ccccc12	.	.	.	.	/	/
CCN(CC)C(=O)[C@H]1C[C@H](CC(=O)NC(C)(C)C)C(=O)N2CCc3c([nH]c4cc(-c5ccco5)ccc34)[C@]12C	37.8	.	/	.	+	139.6
COc1c(O)cc2c(c1O)[C@@H]1O[C@H](CO)[C@@H](O)[C@H](O)C1OC2=O (stereo not given in full)	.	.	.	.	/	/
N#CCC(=O)N/N=C/c1ccc(N2N=C(c3ccccc3)CC2c2ccccc2)cc1 (stereo not given)	85	.	.	.	.	.	GDH-TPI dose=0.28
CCC(=O)Nc1c(C#N)c2nc3ccccc3nc2n1-c1ccccc1C	36	.	.	.	76	64
CCOC(=O)CC1CCCCN1C(=O)c1ccc2nc(CCOC)oc2c1 (stereo not given)	.	.	.	.	/	/
CC(C)n1c(/C=C/c2ccccc2)nc2ccccc21	66.5	34.3	.	.	36.3	20.1
CCCn1nc2cc(C(=O)NCCc3ccc(C)cc3)ccc2c1OCC	55	.	.	.	64	67
C/C(=N\Nc1nccnc1Cl)c1ccc(O)cc1	.	.	.	.	/	/
OC(c1ccc(Cl)c(F)c1)c1ncc(-c2cccc3ccccc23)[nH]1 (stereo not given)	.	.	/	.	/	/
Nc1cc(Cl)ccc1C(=O)OCC(=O)NC1CCS(=O)(=O)C1 (stereo not given)	52	.	.	.	170	158
COc1cc(-c2cc(=O)c3c(O)cc(O)cc3o2)cc(OC)c1OC	.	.	/	.	/	/
COCCNC(=O)c1ccc(-c2ccc(OC)cc2C)c2ccoc12	95	.	/	.	55	44
COc1ccc(NC(=O)C2(C)Cc3c(-c4ccc(N(C)C)cc4)ccnc3O2)cc1OC (stereo not given)	29.5	.	/	.	.	.	GDH-TPI dose=1.2
CN1C(C(=O)Nc2ncccn2)=C(O)c2ccccc2S1(=O)=O	.	.	.	.	/	/
CC(C)Nc1nc(-c2ccccc2CO)c2sccc2n1	74	.	/	.	77	58
COc1ccc(NC(=O)N2CCC(N(C)CCC(C)C)CC2)cc1OC	/	/	/	.	/	/
Cc1cc(OC(C(=O)O)c2ccccc2)c2c(C)c(Cc3ccccc3)c(=O)oc2c1 (stereo not given)	46	.	.	.	.	.
O=C(NCc1ccccc1)C1(C(=O)C2CC2)CC(c2ccccn2)=NO1 (stereo not given)	/	/	/	.	/	/
COc1ccc(CNC(=O)C2(C)Cc3c(-c4ccc(N(C)C)cc4)ccnc3O2)cc1OC (stereo not given)	54.6	.	/	.	73.0	49.9
SMILES	FBA Mtb inh	GDH-TPI counter-1	RecA splice inh	CCHFV vOTU inh	Mtb FBA confirm	GDH-TPI counter-2	others
Nc1ccc2nn(-c3ccc(F)cc3)nc2c1	37	.	.	.	62	52
CN(C)c1ccc(NC(=O)CSc2nnc(-c3cnccn3)n2C)cc1	.	.	.	.	/	/
Nc1c(C(=O)NCc2ccccc2)c2nc3ccccc3nc2n1CCCN1CCOCC1	58.4	.	.	.	146.2	113.6
Cc1cc(OC(C)C(=O)NCCCn2ccnc2)c2c(C)c(C)c(=O)oc2c1 (stereo not given)	79.3	.	.	.	133.9	99.5
Cc1occc1-c1nnc(SCC(=O)Nc2ccncc2)n1-c1ccccc1	/	/	/	.	/	/
Cc1ccc(C)c(Sc2ccc(NC(=O)CCN3C(=O)NC4(CCCC4)C3=O)cc2)c1	.	.	/	.	/	/
N#Cc1nc(COc2cccc(Cl)c2)oc1NCCN1CCOCC1	.	.	.	.	/	/
N=c1c(C(=O)NC2CCCCC2)cc2c(=O)n3ccccc3nc2n1Cc1ccccc1	55.5	.	.	.	167.1	133.8
COC(=O)c1ccc2ccn(CC(=O)NC3CCCCC3)c2c1	71	.	.	.	.	.
COc1cc(CC(NC(C)=O)C(=O)NC2CCN(C(=O)Nc3ccc(C)cc3)CC2)cc(OC)c1 (stereo not given)	.	.	.	.	/	/
CCOc1ncnc2c1[nH]c1ccccc12	36.7	.	.	.	34.9	27.6
O=C(O)c1cc(Cl)c2ccccc2c1O	40	.	.	.	50	44
CCOc1cc(/C=N\n2nnnc2N)ccc1O	.	.	.	.	/	/
CC(Oc1cc2oc(=O)c3c(c2cc1Cl)CCCC3)C(=O)NCCN1CCOCC1 (stereo not given)	.	.	.	.	/	/
N#CC(C(=O)CCN1C(=O)C2CC=CCC2C1=O)c1nc2ccccc2[nH]1 (stereo not given)	47	.	/	.	.	20
Cn1c(=O)c(-c2ccccc2)nc2ccccc21	44.4	.	.	.	58.8	38.9
CC(=O)Nc1ccc(C2CC(c3ccc(Cl)cc3)=NN2c2ccccc2)cc1 (stereo not given)	.	.	.	.	/	/
Cc1ccc(C2(C)NC(=O)N(CC(=O)NNC(=O)c3cc(C)oc3C)C2=O)cc1 (stereo not given)	.	.	.	.	/	/
CCN(C(=O)c1ccc2c(OC)n(CC)nc2c1)c1ccc(OC)cc1	31	.	.	.	.	.
CCc1cc(OCCN(C)C)ccc1Cl	.	.	.	.	/	/
COc1cc(/C=C/C(=O)Nc2ccc(C)cc2)cc(OC)c1OC	.	.	.	.	/	/
Cn1c(=O)c2cc3ccccc3nc2n(C)c1=O	36	.	.	.	59	51
Nc1cc(Cl)ccc1C(=O)OCC(=O)NCc1cccs1	56	.	/	.	31	21
COc1ccc(-c2cnc(C(N)=O)c(=O)[nH]2)cc1	65	.	/	.	71	60
N#CC(C#N)=Cc1ccc(-c2ccccc2F)o1	.	.	/	.	/	/
C=CC[C@]12CCc3ccccc3C1N(c1ccc(C(=O)OCC)cc1)C2=O (stereo not given in full)	.	.	/	.	/	/
COC(=O)c1sc2cnccc2c1N	109.8	.	.	.	90.8	84.9
O=S(=O)([N-]c1nc2ccccc2nc1-n1cc[n+](Cc2ccccc2)c1)c1ccc(Br)cc1	27.0	.	.	.	+	178.6

Assay outcomes as filed in PubChem.
